Screening results: PubChem BioAssay, Broad Institute
dFosB activator = mouse delta FosB homodimer activation; P13346; purified delta FosB, TAMRA-CDK5 oligo fluorescence polarization; percent of positive-control signal above neutral wells; activation, % at 25 µM; actives 0.99% (n = 340,000);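 active = mean activation above about 17%, with every replicate also reaching it, limit read from the data, passing the limit was not always enough; inconclusive = only one of the two conditions met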
RAD54 branch = inhibitors of human RAD54 branch migration. Q92698. RAD54 Holliday junction branch migration, FAM/BHQ fluorescence. inhibition, % at 10.4 µM. actives 0.14% (n = 360,000). AID 602329;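 active = mean normalized replicate activity at least 40 and at least half of replicates scoring 40 or more; inconclusive = only one of the two criteria met; inactive = mean below 40 and under half of replicates reaching 40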;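 also: 0% = median of neutral control wells and 100% = median of positive control wells; inhibitors cause a drop in the FAM fluorescence signal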
F508del corr = correctors of CFTR F508del function in bronchial epithelial cells; AID 720511; activity (quench increase), % at 7.58 µM; CFBE cells, YFP halide quenching; stimulated with forskolin plus potentiator P3; % fluorescence drop versus neutral controls; actives 0.36% (n = 350,000);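 active = mean added fluorescence quench of at least 8% versus neutral control, with both replicates also reaching 8%; inconclusive = only one of the mean or replicate conditions met; inactive = mean below 8% and not both replicates reaching 8%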;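 also: cells transiently co-express mutant CFTR-F508del with the halide-sensitive YFP; corrector assay measuring rescue of mutant channel to the surface after 24 h compound exposure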
RAD52 anneal inh = RAD52 (human) annealing inhibition; AID 651710; actives 0.46% (n = 360,000); recombinant RAD52 DNA annealing, FRET fluorescence; inhibition, % at 18.7 µM;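 active = every replicate showing at least 50% inhibition; inconclusive = mean inhibition at least 50% but not in every replicate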
Target sequence (P43351 whole entry, looked up): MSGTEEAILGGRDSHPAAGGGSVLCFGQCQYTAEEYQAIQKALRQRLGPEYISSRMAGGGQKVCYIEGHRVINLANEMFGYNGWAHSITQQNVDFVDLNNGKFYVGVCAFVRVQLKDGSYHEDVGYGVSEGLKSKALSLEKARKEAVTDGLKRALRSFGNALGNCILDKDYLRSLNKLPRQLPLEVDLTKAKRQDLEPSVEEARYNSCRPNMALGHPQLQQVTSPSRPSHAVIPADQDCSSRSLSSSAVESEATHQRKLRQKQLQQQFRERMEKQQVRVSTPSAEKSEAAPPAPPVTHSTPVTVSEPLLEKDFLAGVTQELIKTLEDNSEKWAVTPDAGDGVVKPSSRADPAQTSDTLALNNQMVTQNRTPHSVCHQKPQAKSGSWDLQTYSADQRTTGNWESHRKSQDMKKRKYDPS
PvdQ inh = blocks Pseudomonas aeruginosa PvdQ acylase activity; purified PvdQ acylase, fluorescence plate reader; inhibition, % at 10 µM; actives 0.063% (n = 340,000); in the data active = inhibition above about 30%, passing the limit was not always enough; inconclusive = no clear call, values can overlap the other calls;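 also: 0% = vehicle neutral wells and 100% = reference inhibitor wells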
N-glyco inh = N-linked glycosylation inhibition; D54 ERlucT glycosylation luciferase reporter, 24 h; percent of 100 nM tunicamycin response; reporter increase, % at 12.5 µM; actives 0.23% (n = 360,000); AID 588692;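 active = mean luciferase reporter signal, scaled so untreated is 0 and the glycosylation-blocking control 100, at or above a set limit in every replicate; inconclusive = mean reaches the limit but not every replicate does; inactive = mean below the limit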;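 also: luciferase carries N-glycosylation sites so blocking glycosylation raises the light; 0% = median of neutral control wells and 100% = median of 100 nM tunicamycin wells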
DNA binder FP = counter-screen for RAD52 inhibitors: DNA binding compounds | AC50, µM | actives 8% (n = 1,000) | shares compounds with RAD52 anneal inh | Salmon sperm DNA/acridine orange FP displacement;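 active = fitted half-maximal concentration for signal loss at or below twice the highest dose tested, in every separate run, actives reach about 64 µM in these data; inconclusive = runs disagree, or flat partial signal loss, or poor fit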
* = called active by the depositor; i = inactive; ? = inconclusive; nt = no result shown; ! = not active in a repeat. Hits are enriched below; roughly 1.5% of the tested compounds scored in any of these assays.

SMILES | dFosB activator | RAD54 branch | F508del corr | RAD52 anneal inh | PvdQ inh | N-glyco inh | DNA binder FP
Cc1c(C)n(Cc2ccccc2)c2ccc(C(=O)OCCN(C)C)cc12 | -7 | 31 | 0 | 66* | -10 | -6 | i
CC(/C=N/NC(=O)c1cc(C(C)(C)C)[nH]n1)=C\c1ccccc1 | -22 | nt | nt | nt | -11 | 3 | nt
Cc1ccc2c(c1)c1c3n2CCN(CC(O)CNC(C)C)C3CCC1 (stereo unspecified) | 8 | ? | 2 | 82* | 2 | -2 | i
CO[C@@H]1CN(C)C(=O)c2ccc(NC(=O)Cc3ccccc3)cc2OC[C@@H](C)N(CC2CC2)C[C@@H]1C | nt | 4 | 4 | 20 | nt | nt | nt
C/C=C/c1ccc([C@H]2[C@H](CO)N(C(=O)CC)[C@H]2CNC(=O)CC2CC2)cc1 | nt | -7 | 0 | nt | nt | nt | nt
CN1CCN(C2Cc3cc(Cl)ccc3Sc3cc(F)ccc32)CC1 (stereo unspecified) | -1 | nt | 0 | 54* | -14 | -6 | i
CCN(CC)CCNc1ncnc2c1sc1nc(N3CCCC3)c3c(c12)CC(C)(C)OC3 | 23* | nt | 0 | 79* | -2 | -11 | i
C[C@@H]1NC(=O)OC1c1ccco1 (stereo partly specified) | 0 | 7 | 5 | -26 | -1 | 2 | nt
COc1ccc2nc(N(CCN(C)C)C(=O)c3ccc4ncsc4c3)sc2c1 | nt | 6 | -2 | 13 | nt | -2 | nt
CN(C)CCCN(C(=O)COc1ccccc1)c1nc2cc3c(cc2s1)OCO3 | ? | 33 | 1 | 48 | -5 | -2 | nt
CCCNC(=O)CSc1nc2ccccc2c(=O)n1CCC | -4 | nt | -2 | 8 | 0 | 2 | nt
Cc1cc(N/N=C/c2ccc(O)cc2)c2cccc(C)c2n1 | 105* | 118* | -13 | 77* | -5 | 25 | 52µM*
CN(C)CCN(C(=O)c1ccc2ccccc2c1)c1nc2cc3c(cc2s1)OCCO3 | 15 | 34 | -2 | 69* | -5 | -2 | i
COc1cc2c(cc1O)CC[n+]1cc3c(OC)c(OC)ccc3cc1-2 | 14 | 76* | -1 | 81* | -6 | 3 | i
CCOc1ccc(CCN2C(=S)N([C@@H](CC(C)C)CN3CCCC3CN3C(=S)NC[C@@H]3Cc3ccccc3)C[C@@H]2CC(C)C)cc1 (stereo partly specified) | nt | nt | -1 | -75 | nt | nt | nt
C[C@H]1CN([C@@H](C)CO)C(=O)c2cc(NC(=O)CCC(F)(F)F)ccc2O[C@H]1CN(C)Cc1ccc(Oc2ccccc2)cc1 | nt | 3 | -2 | 20 | nt | nt | nt
CN1C(=O)c2cc(NC(=O)C3CCOCC3)ccc2OC[C@H]2O[C@@H](CC(=O)NCC3CC3)CC[C@H]21 | nt | 1 | -4 | -5 | nt | nt | nt
Cc1ccc(-n2nnnc2SCC(=O)N(CC(C)C)c2c(N)n(CC(C)C)c(=O)[nH]c2=O)cc1 | -21 | nt | 1 | -23 | -8 | 0 | nt
COc1cc(CNC(C)c2ccccc2)cc(Br)c1OCc1ccc(F)cc1 (stereo unspecified) | -18 | -5 | 1 | 54* | 3 | -6 | i
CC(C)NC(=O)N[C@H]1CC[C@@H](CCNS(=O)(=O)c2ccc(F)cc2)O[C@@H]1CO | nt | 3 | 1 | -27 | nt | nt | nt
CC(C)C(NC(=O)c1cccs1)C(=O)NC1=NCCS1 (stereo unspecified) | 9 | -2 | nt | nt | -8 | 1 | nt
CCc1ccc2nc(NC(=O)C3CCN(c4ncnc5sc(C)c(C)c45)CC3)sc2c1 | 11 | 5 | 6 | -19 | -17 | -5 | nt
Cc1cc(C)c(CN2CCN(CCCn3cnc(C(=O)Nc4ccc(C)c(C)c4)n3)CC2)c(C)c1 | 13 | 5 | 1 | 56* | -8 | -7 | i
CCCCc1nc2sc3c(SCCN(C)C)ncnc3c2c2c1CCC2 | -13 | nt | 0 | 60* | -5 | -8 | i
COc1ccc(NC(=O)Nc2ccc3c(c2)C(=O)N([C@H](C)CO)C[C@@H](C)[C@@H](CN(C)Cc2ccc4c(c2)OCO4)OCCCC[C@H](C)O3)cc1 | nt | -4 | -1 | 59*! | nt | nt | i
Cc1nc(Nc2nc(-c3ccccc3)cc(=O)[nH]2)nc2ccccc12 | -34 | 13 | nt | 95* | -4 | 103* | i
